Source: PubChem BioAssay AID1159580 (chemical genetic matrix, 2015)
In all, about 5,500 compounds went through this assay and about 2,000 (36%) were called active. Roughly 18% stayed inconclusive and do not appear here. Rule as the data show it: active = normalized growth mostly below about 0.91 (no sharp cut-off); inconclusive = no clear call, values can overlap the other calls; inactive = mostly above about 0.92. Some of the results follow.

Experiment: chemical genetic growth profiling, strain panel (AID 1159580);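 also: tested at 20 µM; growth read once vehicle control cultures reached saturation at 30 °C; 1 = growth at the plate median or of vehicle wells; lower values mean less growth of the strain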
Conditions: growth OD

Measured: normalized growth

C=C1C(=O)O[C@@H]2C3O[C@]3(C)CC/C=C(\C)CC[C@@H]12 (some centres not stated)
inactive: S. cerevisiae deletion strains, locus YKL009W, strain mrt4, stronger effect = lower value 0.913 | S. cerevisiae deletion strains, locus YKL085W, strain MDH1 (second series), stronger effect = lower value 0.932 | S. cerevisiae deletion strains, locus YKL085W, strain MDH1, stronger effect = lower value 0.932 | S. cerevisiae deletion strains, locus YKL160W, strain elf1, stronger effect = lower value 0.946 | S. cerevisiae deletion strains, locus YKR026C, strain gcn3, stronger effect = lower value 0.991 | S. cerevisiae deletion strains, locus YKR091W, strain srl3, stronger effect = lower value 0.99 | S. cerevisiae deletion strains, locus YLL001W, strain dnm1, stronger effect = lower value 0.968 | S. cerevisiae deletion strains, locus YLL026W, stronger effect = lower value 0.987 | S. cerevisiae deletion strains, locus YLL041C, strain sdh2, stronger effect = lower value 0.987 | S. cerevisiae deletion strains, locus YLR027C, strain aat2, stronger effect = lower value 0.969 | S. cerevisiae deletion strains, locus YLR058C, strain SHM2, stronger effect = lower value 0.934 | S. cerevisiae deletion strains, locus YLR102C, strain apc9, stronger effect = lower value 0.944 | S. cerevisiae deletion strains, locus YLR113W, strain HOG1, stronger effect = lower value 0.932 | S. cerevisiae deletion strains, locus YLR221C, strain rsa3, stronger effect = lower value 0.993 | S. cerevisiae deletion strains, locus YLR258W, strain gsy2, stronger effect = lower value 0.999 | S. cerevisiae deletion strains, locus YLR320W, strain mms22, stronger effect = lower value 0.893 | S. cerevisiae deletion strains, locus YLR342W, strain FKS1, stronger effect = lower value 0.94 | S. cerevisiae deletion strains, locus YLR357W, strain rsc2, stronger effect = lower value 1.08 | S. cerevisiae deletion strains, locus YLR370C, strain arc18, stronger effect = lower value 0.964 | S. cerevisiae deletion strains, locus YLR384C, strain iki3, stronger effect = lower value 0.975 | S. cerevisiae deletion strains, locus YML120C, strain ndi1, stronger effect = lower value 0.96 | S. cerevisiae deletion strains, locus YMR058W, strain fet3, stronger effect = lower value 0.992 | S. cerevisiae deletion strains, locus YMR129W, stronger effect = lower value 0.993 | S. cerevisiae deletion strains, locus YMR205C, strain PFK2, stronger effect = lower value 0.938 | S. cerevisiae deletion strains, locus YMR231W, strain pep5, stronger effect = lower value 0.982 | S. cerevisiae deletion strains, locus YMR263W, strain SAP30, stronger effect = lower value 0.9 | S. cerevisiae deletion strains, locus YNL128W, strain TEP1, stronger effect = lower value 0.925 | S. cerevisiae deletion strains, locus YNL183C, strain NPR1, stronger effect = lower value 0.952 | S. cerevisiae deletion strains, locus YNL209W, strain ssb2, stronger effect = lower value 0.979 | S. cerevisiae deletion strains, locus YNL248C, strain rpa49, stronger effect = lower value 0.897 | S. cerevisiae deletion strains, locus YNL250W, strain rad50, stronger effect = lower value 0.933 | S. cerevisiae deletion strains, locus YNL322C, strain KRE1 (second series), stronger effect = lower value 0.981 | S. cerevisiae deletion strains, locus YNR049C, strain mso1, stronger effect = lower value 0.997 | S. cerevisiae deletion strains, locus YOL006C, strain TOP1, stronger effect = lower value 0.547 | S. cerevisiae deletion strains, locus YOL012C, strain htz1 0.318 | S. cerevisiae deletion strains, locus YOR001W, strain rrp6, stronger effect = lower value 1.01 | S. cerevisiae deletion strains, locus YOR061W, strain CKA2, stronger effect = lower value 0.918 | S. cerevisiae deletion strains, locus YOR069W, strain VPS5, stronger effect = lower value 0.935 | S. cerevisiae deletion strains, locus YOR070C, strain gyp1, stronger effect = lower value 0.977 | S. cerevisiae deletion strains, locus YOR080W, strain dia2, stronger effect = lower value 0.998 | S. cerevisiae deletion strains, locus YOR083W, strain WHI5, stronger effect = lower value 0.965 | S. cerevisiae deletion strains, locus YOR106W, strain vam3, stronger effect = lower value 0.955 | S. cerevisiae deletion strains, locus YOR231W, strain MKK1, stronger effect = lower value 0.977 | S. cerevisiae deletion strains, locus YOR265W, strain rbl2, stronger effect = lower value 0.978 | S. cerevisiae deletion strains, locus YOR270C, strain vph1, stronger effect = lower value 0.92 | S. cerevisiae deletion strains, locus YOR290C, strain snf2, stronger effect = lower value 0.971 | S. cerevisiae deletion strains, locus YOR316C, strain cot1, stronger effect = lower value 0.93 | S. cerevisiae deletion strains, locus YPL051W, strain arl3, stronger effect = lower value 0.921 | S. cerevisiae deletion strains, locus YPL078C, strain atp4, stronger effect = lower value 0.94 | S. cerevisiae deletion strains, locus YPL106C, strain sse1, stronger effect = lower value 0.869 | S. cerevisiae deletion strains, locus YPL240C, strain hsp82, stronger effect = lower value 0.991 | S. cerevisiae deletion strains, locus YPL256C, strain CLN2, stronger effect = lower value 0.93 | S. cerevisiae deletion strains, locus YPR167C, strain met16, stronger effect = lower value 0.932
active: S. cerevisiae deletion strains, locus YJR075W, strain HOC1, stronger effect = lower value 0.828 | S. cerevisiae deletion strains, locus YKL068W, stronger effect = lower value 0.936 | S. cerevisiae deletion strains, locus YKL190W, strain CNB1, stronger effect = lower value 0.796 | S. cerevisiae deletion strains, locus YKR001C, strain vps1, stronger effect = lower value 0.544 | S. cerevisiae deletion strains, locus YLR039C, strain RIC1, stronger effect = lower value 0.245 | S. cerevisiae deletion strains, locus YLR262C, strain YPT6 (second series), stronger effect = lower value 0.566 | S. cerevisiae deletion strains, locus YLR262C, strain YPT6, stronger effect = lower value 0.193 | S. cerevisiae deletion strains, locus YLR268W, strain sec22, stronger effect = lower value 0.68 | S. cerevisiae deletion strains, locus YLR330W, strain CHS5, stronger effect = lower value 0.849 | S. cerevisiae deletion strains, locus YLR342W, strain FKS1 (second series), stronger effect = lower value 0.536 | S. cerevisiae deletion strains, locus YLR371W, strain rom2, stronger effect = lower value 0.791 | S. cerevisiae deletion strains, locus YLR418C, strain cdc73, stronger effect = lower value 0.42 | S. cerevisiae deletion strains, locus YML016C, strain PPZ1, stronger effect = lower value 0.911 | S. cerevisiae deletion strains, locus YML032C, strain rad52, stronger effect = lower value 0.87 | S. cerevisiae deletion strains, locus YML124C, strain tub3, stronger effect = lower value 0.929 | S. cerevisiae deletion strains, locus YMR078C, strain ctf18, stronger effect = lower value 0.741 | S. cerevisiae deletion strains, locus YMR125W, strain sto1, stronger effect = lower value 0.792 | S. cerevisiae deletion strains, locus YMR223W, strain ubp8, stronger effect = lower value 0.801 | S. cerevisiae deletion strains, locus YMR307W, strain GAS1, stronger effect = lower value 0.26 | S. cerevisiae deletion strains, locus YNL067W, strain RPL9B, stronger effect = lower value 0.808 | S. cerevisiae deletion strains, locus YNL071W, strain lat1, stronger effect = lower value 0.804 | S. cerevisiae deletion strains, locus YNL153C, strain GIM3, stronger effect = lower value 0.822 | S. cerevisiae deletion strains, locus YNL233W, strain BNI4, stronger effect = lower value 0.763 | S. cerevisiae deletion strains, locus YNL271C, strain bni1, stronger effect = lower value 0.905 | S. cerevisiae deletion strains, locus YNL298W, strain CLA4, stronger effect = lower value 0.878 | S. cerevisiae deletion strains, locus YNL307C, strain MCK1, stronger effect = lower value 0.165 | S. cerevisiae deletion strains, locus YNL322C, strain KRE1, stronger effect = lower value 0.861 | S. cerevisiae deletion strains, locus YNR052C, strain pop2, stronger effect = lower value 0.818 | S. cerevisiae deletion strains, locus YOL147C, strain pex11, stronger effect = lower value 0.883 | S. cerevisiae deletion strains, locus YOR136W, strain idh2, stronger effect = lower value 0.905 | S. cerevisiae deletion strains, locus YOR144C, strain elg1, stronger effect = lower value 0.901 | S. cerevisiae deletion strains, locus YOR184W, strain ser1, stronger effect = lower value 0.628 | S. cerevisiae deletion strains, locus YPL055C, strain LGE1, stronger effect = lower value 0.743 | S. cerevisiae deletion strains, locus YPL241C, strain CIN2, stronger effect = lower value 0.922 | S. cerevisiae deletion strains, locus YPR119W, strain clb2, stronger effect = lower value 0.908 | S. cerevisiae deletion strains, locus YPR141C, strain kar3, stronger effect = lower value 0.902 | S. cerevisiae deletion strains, locus YPR163C, strain tif3, stronger effect = lower value 0.355 | S. cerevisiae deletion strains, strain wtn01, stronger effect = lower value 0.786 | S. cerevisiae strains, strain wild type, stronger effect = lower value 0.806
